From PubChem BioAssay AID1159580 (chemical genetic matrix, 2015)
Values joined by “and” are separate entries in the source; they are usually repeats but may differ in a detail not shown here. Equal values may be shown once. Out of some 5,500 compounds screened, about 2,000 (36%) were called active. Roughly 18% stayed inconclusive and do not appear here. Rule as the data show it: active = normalized growth mostly below about 0.91 (no sharp cut-off); inconclusive = no clear call, values can overlap the other calls; inactive = mostly above about 0.92. Some of the results follow.

Assay: chemical genetic growth profiling, strain panel (AID 1159580);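 also: tested at 20 µM; growth read once vehicle control cultures reached saturation at 30 °C; 1 = growth at the plate median or of vehicle wells; lower values mean less growth of the strain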
Conditions: growth OD

Measured: normalized growth

N[C@@H]1CONC1=O
inactive: S. cerevisiae deletion strains, locus YAL021C, strain ccr4, active compounds read low 0.982 | S. cerevisiae deletion strains, locus YAL026C, strain drs2, active compounds read low 0.977 | S. cerevisiae deletion strains, locus YAL030W, strain snc1, active compounds read low 0.973 | S. cerevisiae deletion strains, locus YBL061C, strain skt5, active compounds read low 0.963 | S. cerevisiae deletion strains, locus YBR009C, strain hhf1, active compounds read low 1.02 | S. cerevisiae deletion strains, locus YBR021W, strain FUR4, active compounds read low 1.01 | S. cerevisiae deletion strains, locus YBR023C, strain chs3, active compounds read low 0.975 | S. cerevisiae deletion strains, locus YBR171W, strain sec66, active compounds read low 0.974 | S. cerevisiae deletion strains, locus YBR229C, strain ROT2, active compounds read low 1.01 | S. cerevisiae deletion strains, locus YBR231C, strain swc5, active compounds read low 1.01 | S. cerevisiae deletion strains, locus YBR279W, strain paf1, active compounds read low 0.964 | S. cerevisiae deletion strains, locus YCL011C, strain gbp2, active compounds read low 0.969 | S. cerevisiae deletion strains, locus YCL016C, strain dcc1, active compounds read low 0.953 | S. cerevisiae deletion strains, locus YCL029C, strain bik1, active compounds read low 1.01 | S. cerevisiae deletion strains, locus YCL069W, strain vba3, active compounds read low 0.98 | S. cerevisiae deletion strains, locus YCR088W, strain abp1, active compounds read low 0.981 | S. cerevisiae deletion strains, locus YDL005C, strain med2, active compounds read low 0.958 | S. cerevisiae deletion strains, locus YDL035C, strain GPR1, active compounds read low 1.03 | S. cerevisiae deletion strains, locus YDL040C, strain nat1, active compounds read low 0.971 | S. cerevisiae deletion strains, locus YDL074C, strain BRE1, active compounds read low 1.02 | S. cerevisiae deletion strains, locus YDL101C, strain DUN1, active compounds read low 1.02 | S. cerevisiae deletion strains, locus YDL185W, strain tfp1, active compounds read low 1.02 | S. cerevisiae deletion strains, locus YDL192W, strain arf1, active compounds read low 1.01 | S. cerevisiae deletion strains, locus YDR001C, strain nth1, active compounds read low 0.986 | S. cerevisiae deletion strains, locus YDR069C, strain doa4, active compounds read low 1.01 | S. cerevisiae deletion strains, locus YDR101C, strain arx1, active compounds read low 1 | S. cerevisiae deletion strains, locus YDR137W, strain rgp1, active compounds read low 1.01 | S. cerevisiae deletion strains, locus YDR159W, strain sac3, active compounds read low 0.995 | S. cerevisiae deletion strains, locus YDR162C, strain NBP2, active compounds read low 1.03 | S. cerevisiae deletion strains, locus YDR195W, strain ref2 0.983 | S. cerevisiae deletion strains, locus YDR297W, strain sur2, active compounds read low 0.993 | S. cerevisiae deletion strains, locus YDR318W, strain mcm21, active compounds read low 1.02 | S. cerevisiae deletion strains, locus YDR334W, strain swr1, active compounds read low 0.97 | S. cerevisiae deletion strains, locus YDR335W, strain msn5, active compounds read low 0.991 | S. cerevisiae deletion strains, locus YDR388W, active compounds read low 1.01 | S. cerevisiae deletion strains, locus YDR392W, strain spt3, active compounds read low 0.934 | S. cerevisiae deletion strains, locus YDR502C, strain sam2, active compounds read low 1.02 | S. cerevisiae deletion strains, locus YEL003W, strain gim4, active compounds read low 0.992 | S. cerevisiae deletion strains, locus YEL037C, strain rad23, active compounds read low 0.982 | S. cerevisiae deletion strains, locus YEL061C, strain CIN8 (second series), active compounds read low 1 | S. cerevisiae deletion strains, locus YEL061C, strain CIN8, active compounds read low 1.01 | S. cerevisiae deletion strains, locus YER015W, strain faa2, active compounds read low 0.99 | S. cerevisiae deletion strains, locus YER016W, strain bim1, active compounds read low 0.946 | S. cerevisiae deletion strains, locus YER110C, active compounds read low 1.02 | S. cerevisiae deletion strains, locus YER111C, strain swi4, active compounds read low 0.992 | S. cerevisiae deletion strains, locus YER155C, strain BEM2 (second series), active compounds read low 1.03 | S. cerevisiae deletion strains, locus YER155C, strain BEM2, active compounds read low 0.999 | S. cerevisiae deletion strains, locus YER167W, strain BCK2, active compounds read low 1.01 | S. cerevisiae deletion strains, locus YFR010W, strain ubp6, active compounds read low 0.997 | S. cerevisiae deletion strains, locus YGL078C, strain dbp3, active compounds read low 1.01 | S. cerevisiae deletion strains, locus YGL086W, strain mad1, active compounds read low 1.01 | S. cerevisiae deletion strains, locus YGL167C, strain pmr1, active compounds read low 0.987 | S. cerevisiae deletion strains, locus YGL173C, strain kem1, active compounds read low 0.984 | S. cerevisiae deletion strains, locus YGL227W, strain vid30, active compounds read low 0.961 | S. cerevisiae deletion strains, locus YGL240W, strain doc1, active compounds read low 1.01 | S. cerevisiae deletion strains, locus YGL248W, strain PDE1, active compounds read low 1.01 | S. cerevisiae deletion strains, locus YGL253W, strain hxk2, active compounds read low 0.969 | S. cerevisiae deletion strains, locus YGR135W, strain pre9, active compounds read low 1.02 | S. cerevisiae deletion strains, locus YGR252W, strain gcn5, active compounds read low 1.02 | S. cerevisiae deletion strains, locus YHR013C, strain ard1, active compounds read low 0.964 | S. cerevisiae deletion strains, locus YHR027C, strain rpn1, active compounds read low 1 | S. cerevisiae deletion strains, locus YHR030C, strain SLT2, active compounds read low 1.01 and 1.03 | S. cerevisiae deletion strains, locus YHR079C, strain IRE1 (second series), active compounds read low 1.01 | S. cerevisiae deletion strains, locus YHR079C, strain IRE1, active compounds read low 1.03 | S. cerevisiae deletion strains, locus YHR094C, strain hxt1, active compounds read low 1.01 | S. cerevisiae deletion strains, locus YHR129C, strain ARP1, active compounds read low 1.01 | S. cerevisiae deletion strains, locus YHR142W, strain chs7, active compounds read low 0.981 | S. cerevisiae deletion strains, locus YHR200W, strain rpn10, active compounds read low 1.01 | S. cerevisiae deletion strains, locus YIL066C, strain RNR3, active compounds read low 1.03 | S. cerevisiae deletion strains, locus YIL073C, strain SPO22, active compounds read low 1.02 | S. cerevisiae deletion strains, locus YIL125W, strain kgd1, active compounds read low 1.02 | S. cerevisiae deletion strains, locus YIR030C, strain dcg1, active compounds read low 1.04 | S. cerevisiae deletion strains, locus YJL092W, strain hpr5, active compounds read low 0.992 | S. cerevisiae deletion strains, locus YJL095W, strain BCK1 (second series), active compounds read low 0.975 | S. cerevisiae deletion strains, locus YJL095W, strain BCK1, active compounds read low 1.02 and 1.03 | S. cerevisiae deletion strains, locus YJL115W, strain asf1, active compounds read low 0.968 | S. cerevisiae deletion strains, locus YJL129C, strain trk1, active compounds read low 0.977 | S. cerevisiae deletion strains, locus YJL134W, strain LCB3, active compounds read low 1.01 | S. cerevisiae deletion strains, locus YJL154C, strain vps35, active compounds read low 0.985 | S. cerevisiae deletion strains, locus YJL164C, strain tpk1, active compounds read low 1 | S. cerevisiae deletion strains, locus YJL166W, strain qcr8, active compounds read low 0.998 | S. cerevisiae deletion strains, locus YJL168C, strain set2, active compounds read low 1.01 | S. cerevisiae deletion strains, locus YJL187C, strain SWE1 (second series), active compounds read low 1.05 | S. cerevisiae deletion strains, locus YJR043C, strain POL32, active compounds read low 1 | S. cerevisiae deletion strains, locus YJR066W, strain TOR1, active compounds read low 0.979 | S. cerevisiae deletion strains, locus YJR075W, strain HOC1, active compounds read low 1.02 | S. cerevisiae deletion strains, locus YKL009W, strain mrt4, active compounds read low 1.03 | S. cerevisiae deletion strains, locus YKL068W, active compounds read low 1.01 | S. cerevisiae deletion strains, locus YKL085W, strain MDH1 (second series), active compounds read low 1.05 | S. cerevisiae deletion strains, locus YKL085W, strain MDH1, active compounds read low 1.05 | S. cerevisiae deletion strains, locus YKL160W, strain elf1, active compounds read low 0.935 | S. cerevisiae deletion strains, locus YKR001C, strain vps1, active compounds read low 1.02 | S. cerevisiae deletion strains, locus YKR026C, strain gcn3, active compounds read low 0.986 | S. cerevisiae deletion strains, locus YKR091W, strain srl3, active compounds read low 0.983 | S. cerevisiae deletion strains, locus YLL001W, strain dnm1, active compounds read low 1.01 | S. cerevisiae deletion strains, locus YLL026W, active compounds read low 0.983 | S. cerevisiae deletion strains, locus YLL041C, strain sdh2, active compounds read low 0.975 | S. cerevisiae deletion strains, locus YLR027C, strain aat2, active compounds read low 0.997 | S. cerevisiae deletion strains, locus YLR039C, strain RIC1, active compounds read low 0.975 | S. cerevisiae deletion strains, locus YLR058C, strain SHM2, active compounds read low 1.02 | S. cerevisiae deletion strains, locus YLR102C, strain apc9, active compounds read low 1.01 | S. cerevisiae deletion strains, locus YLR113W, strain HOG1, active compounds read low 1.03 | S. cerevisiae deletion strains, locus YLR221C, strain rsa3, active compounds read low 1.03 | S. cerevisiae deletion strains, locus YLR258W, strain gsy2, active compounds read low 0.97 | S. cerevisiae deletion strains, locus YLR262C, strain YPT6 (second series), active compounds read low 1 | S. cerevisiae deletion strains, locus YLR262C, strain YPT6, active compounds read low 1.01 | S. cerevisiae deletion strains, locus YLR268W, strain sec22, active compounds read low 1.02 | S. cerevisiae deletion strains, locus YLR320W, strain mms22, active compounds read low 0.997 | S. cerevisiae deletion strains, locus YLR330W, strain CHS5, active compounds read low 1.01 | S. cerevisiae deletion strains, locus YLR342W, strain FKS1 (second series), active compounds read low 1.02 | S. cerevisiae deletion strains, locus YLR342W, strain FKS1, active compounds read low 0.99 | S. cerevisiae deletion strains, locus YLR357W, strain rsc2, active compounds read low 0.948 | S. cerevisiae deletion strains, locus YLR370C, strain arc18, active compounds read low 0.968 | S. cerevisiae deletion strains, locus YLR371W, strain rom2, active compounds read low 0.998 | S. cerevisiae deletion strains, locus YLR384C, strain iki3, active compounds read low 0.991 | S. cerevisiae deletion strains, locus YLR418C, strain cdc73, active compounds read low 1.06 | S. cerevisiae deletion strains, locus YML016C, strain PPZ1, active compounds read low 1.01 | S. cerevisiae deletion strains, locus YML032C, strain rad52, active compounds read low 1.01 | S. cerevisiae deletion strains, locus YML120C, strain ndi1, active compounds read low 0.994 | S. cerevisiae deletion strains, locus YML124C, strain tub3, active compounds read low 1.02 | S. cerevisiae deletion strains, locus YMR058W, strain fet3, active compounds read low 1.03 | S. cerevisiae deletion strains, locus YMR078C, strain ctf18, active compounds read low 1.02 | S. cerevisiae deletion strains, locus YMR125W, strain sto1, active compounds read low 0.968 | S. cerevisiae deletion strains, locus YMR129W, active compounds read low 0.969 | S. cerevisiae deletion strains, locus YMR205C, strain PFK2, active compounds read low 0.994 | S. cerevisiae deletion strains, locus YMR223W, strain ubp8, active compounds read low 1.03 | S. cerevisiae deletion strains, locus YMR231W, strain pep5, active compounds read low 0.98 | S. cerevisiae deletion strains, locus YMR307W, strain GAS1, active compounds read low 0.923 | S. cerevisiae deletion strains, locus YNL067W, strain RPL9B, active compounds read low 1.02 | S. cerevisiae deletion strains, locus YNL071W, strain lat1, active compounds read low 0.996 | S. cerevisiae deletion strains, locus YNL183C, strain NPR1, active compounds read low 0.973 | S. cerevisiae deletion strains, locus YNL209W, strain ssb2, active compounds read low 0.989 | S. cerevisiae deletion strains, locus YNL233W, strain BNI4, active compounds read low 1.02 | S. cerevisiae deletion strains, locus YNL248C, strain rpa49, active compounds read low 0.94 | S. cerevisiae deletion strains, locus YNL250W, strain rad50, active compounds read low 1.01 | S. cerevisiae deletion strains, locus YNL271C, strain bni1, active compounds read low 1.02 | S. cerevisiae deletion strains, locus YNL298W, strain CLA4, active compounds read low 1.01 | S. cerevisiae deletion strains, locus YNL307C, strain MCK1, active compounds read low 1.02 | S. cerevisiae deletion strains, locus YNL322C, strain KRE1 (second series), active compounds read low 0.947 | S. cerevisiae deletion strains, locus YNR049C, strain mso1, active compounds read low 0.982 | S. cerevisiae deletion strains, locus YNR052C, strain pop2, active compounds read low 1.02 | S. cerevisiae deletion strains, locus YOL012C, strain htz1 0.629 | S. cerevisiae deletion strains, locus YOL147C, strain pex11, active compounds read low 1.01 | S. cerevisiae deletion strains, locus YOR001W, strain rrp6, active compounds read low 1.02 | S. cerevisiae deletion strains, locus YOR061W, strain CKA2, active compounds read low 1.02 | S. cerevisiae deletion strains, locus YOR069W, strain VPS5, active compounds read low 1.02 | S. cerevisiae deletion strains, locus YOR070C, strain gyp1, active compounds read low 0.984 | S. cerevisiae deletion strains, locus YOR080W, strain dia2, active compounds read low 0.967 | S. cerevisiae deletion strains, locus YOR083W, strain WHI5, active compounds read low 0.908 | S. cerevisiae deletion strains, locus YOR106W, strain vam3, active compounds read low 0.937 | S. cerevisiae deletion strains, locus YOR136W, strain idh2, active compounds read low 1.02 | S. cerevisiae deletion strains, locus YOR144C, strain elg1, active compounds read low 1.02 | S. cerevisiae deletion strains, locus YOR184W, strain ser1, active compounds read low 1.02 | S. cerevisiae deletion strains, locus YOR231W, strain MKK1, active compounds read low 1.04 | S. cerevisiae deletion strains, locus YOR265W, strain rbl2, active compounds read low 0.986 | S. cerevisiae deletion strains, locus YOR270C, strain vph1, active compounds read low 1.05 | S. cerevisiae deletion strains, locus YOR290C, strain snf2, active compounds read low 0.951 | S. cerevisiae deletion strains, locus YOR316C, strain cot1, active compounds read low 1.02 | S. cerevisiae deletion strains, locus YPL051W, strain arl3, active compounds read low 0.957 | S. cerevisiae deletion strains, locus YPL078C, strain atp4, active compounds read low 0.963 | S. cerevisiae deletion strains, locus YPL106C, strain sse1, active compounds read low 0.953 | S. cerevisiae deletion strains, locus YPL240C, strain hsp82, active compounds read low 1 | S. cerevisiae deletion strains, locus YPL256C, strain CLN2, active compounds read low 1.12 | S. cerevisiae deletion strains, locus YPR119W, strain clb2, active compounds read low 1.02 | S. cerevisiae deletion strains, locus YPR141C, strain kar3, active compounds read low 1.02 | S. cerevisiae deletion strains, locus YPR163C, strain tif3, active compounds read low 1.02 | S. cerevisiae deletion strains, locus YPR167C, strain met16, active compounds read low 1.02 | S. cerevisiae deletion strains, strain wtn01, active compounds read low 1.02 | S. cerevisiae strains, strain wild type, active compounds read low 1.01
